# Source: paper PMC7862700, “An all-to-all approach to the identification of sequence-specific readers for epigenetic DNA modifications on cytosine”
# Columns and labels:
# Assay in all cases: DAPPL (digital affinity profiling via proximity ligation, sequencing); 10 mM Tris-HCl pH 7.5, 50 mM NaCl, 1 mM DTT, 4% glycerol, room temperature, 30 min; GST-TFs on glutathione beads, 16-mer random dsDNA library, 0.1% formaldehyde crosslink after washing; high values mean tight binding
# FLI1 = biological target: T1, FLI1 (Homo sapiens, UniProt Q01543 1-452); conditions: protein: recombinant; tags: N-terminal GST; dsDNA, one strand shown
# T1 sequence: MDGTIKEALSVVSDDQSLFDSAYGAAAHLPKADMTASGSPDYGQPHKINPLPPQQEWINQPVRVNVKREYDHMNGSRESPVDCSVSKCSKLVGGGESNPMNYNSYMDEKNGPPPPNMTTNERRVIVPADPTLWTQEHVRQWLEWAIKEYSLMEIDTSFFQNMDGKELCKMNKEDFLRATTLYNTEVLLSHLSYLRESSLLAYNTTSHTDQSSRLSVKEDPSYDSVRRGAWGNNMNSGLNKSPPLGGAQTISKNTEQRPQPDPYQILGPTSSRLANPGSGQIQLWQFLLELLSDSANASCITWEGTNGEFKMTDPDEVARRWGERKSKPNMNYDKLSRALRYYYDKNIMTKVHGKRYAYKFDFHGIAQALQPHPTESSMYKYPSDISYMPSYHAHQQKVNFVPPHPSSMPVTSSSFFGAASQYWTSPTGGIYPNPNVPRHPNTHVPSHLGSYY
# In short: (§1)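 Beads coated with glutathione captured GST-fused human transcription factors that had been expressed in yeast, and the factors were then given DNA barcodes and pooled with a tag-only sample. The pools were incubated with 200 nmole of a random double-stranded 16-mer DNA library in Tris/NaCl/DTT/glycerol buffer for 30 min at room temperature, washed, crosslinked with 0.1% formaldehyde and proximity-ligated with BsaI/T4 ligase at 37 °C for 1 h. PCR amplification and Illumina NextSeq500 sequencing came last. Binding signal is each hexamer's read frequency for a factor divided by its frequency for the tag-only sample.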
# ELK1 = biological target: T2, ELK1 (Homo sapiens, UniProt P19419 1-428); conditions: protein: recombinant; tags: N-terminal GST; dsDNA, one strand shown
# T2 sequence: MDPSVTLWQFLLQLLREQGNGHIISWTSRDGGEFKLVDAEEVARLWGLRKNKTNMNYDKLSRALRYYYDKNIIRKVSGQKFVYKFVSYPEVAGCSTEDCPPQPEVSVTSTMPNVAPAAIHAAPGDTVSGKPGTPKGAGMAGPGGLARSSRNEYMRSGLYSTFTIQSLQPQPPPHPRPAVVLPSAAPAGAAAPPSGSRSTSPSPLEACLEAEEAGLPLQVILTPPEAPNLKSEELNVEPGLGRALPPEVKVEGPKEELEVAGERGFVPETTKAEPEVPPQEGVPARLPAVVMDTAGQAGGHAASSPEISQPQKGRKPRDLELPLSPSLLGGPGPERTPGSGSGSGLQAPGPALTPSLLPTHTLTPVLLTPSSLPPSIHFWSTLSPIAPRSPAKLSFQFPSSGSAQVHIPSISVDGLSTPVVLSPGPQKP
# In short: as §1
# GABPA = biological target: T3, GABPA (Homo sapiens, UniProt Q06546 1-454); conditions: protein: recombinant; tags: N-terminal GST; dsDNA, one strand shown
# T3 sequence: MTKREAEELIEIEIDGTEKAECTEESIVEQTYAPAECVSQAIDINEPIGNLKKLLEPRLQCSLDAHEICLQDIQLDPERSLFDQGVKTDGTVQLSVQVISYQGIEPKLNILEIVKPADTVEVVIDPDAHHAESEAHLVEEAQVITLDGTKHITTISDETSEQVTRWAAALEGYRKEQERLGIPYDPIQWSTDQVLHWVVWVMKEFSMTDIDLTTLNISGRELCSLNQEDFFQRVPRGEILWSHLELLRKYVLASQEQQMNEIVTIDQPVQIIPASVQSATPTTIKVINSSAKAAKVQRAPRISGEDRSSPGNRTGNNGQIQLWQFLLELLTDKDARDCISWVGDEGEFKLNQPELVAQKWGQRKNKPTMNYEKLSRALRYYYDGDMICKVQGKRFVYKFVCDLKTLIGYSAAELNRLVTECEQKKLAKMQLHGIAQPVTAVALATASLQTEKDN
# In short: as §1
# ERG = biological target: T4, ERG (Homo sapiens, UniProt P11308 1-479); conditions: protein: recombinant; tags: N-terminal GST; dsDNA, one strand shown
# T4 sequence: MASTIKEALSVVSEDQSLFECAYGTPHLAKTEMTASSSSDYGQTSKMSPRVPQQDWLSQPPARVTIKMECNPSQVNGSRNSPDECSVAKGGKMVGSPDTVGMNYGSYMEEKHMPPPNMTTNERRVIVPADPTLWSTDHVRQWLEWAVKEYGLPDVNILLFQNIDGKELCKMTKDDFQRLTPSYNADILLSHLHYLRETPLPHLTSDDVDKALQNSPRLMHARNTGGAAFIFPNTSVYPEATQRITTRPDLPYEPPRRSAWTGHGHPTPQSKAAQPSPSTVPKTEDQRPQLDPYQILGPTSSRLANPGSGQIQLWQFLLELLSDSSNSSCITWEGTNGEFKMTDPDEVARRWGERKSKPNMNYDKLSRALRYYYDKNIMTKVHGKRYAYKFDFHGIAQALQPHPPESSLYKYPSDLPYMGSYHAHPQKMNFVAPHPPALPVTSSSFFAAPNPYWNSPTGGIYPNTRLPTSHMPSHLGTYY
# In short: as §1
# ELF1 = ELF1 (Homo sapiens, UniProt P32519 1-619); conditions: protein: recombinant; tags: N-terminal GST; dsDNA, one strand shown
# Sequence of ELF1 (P32519 whole entry): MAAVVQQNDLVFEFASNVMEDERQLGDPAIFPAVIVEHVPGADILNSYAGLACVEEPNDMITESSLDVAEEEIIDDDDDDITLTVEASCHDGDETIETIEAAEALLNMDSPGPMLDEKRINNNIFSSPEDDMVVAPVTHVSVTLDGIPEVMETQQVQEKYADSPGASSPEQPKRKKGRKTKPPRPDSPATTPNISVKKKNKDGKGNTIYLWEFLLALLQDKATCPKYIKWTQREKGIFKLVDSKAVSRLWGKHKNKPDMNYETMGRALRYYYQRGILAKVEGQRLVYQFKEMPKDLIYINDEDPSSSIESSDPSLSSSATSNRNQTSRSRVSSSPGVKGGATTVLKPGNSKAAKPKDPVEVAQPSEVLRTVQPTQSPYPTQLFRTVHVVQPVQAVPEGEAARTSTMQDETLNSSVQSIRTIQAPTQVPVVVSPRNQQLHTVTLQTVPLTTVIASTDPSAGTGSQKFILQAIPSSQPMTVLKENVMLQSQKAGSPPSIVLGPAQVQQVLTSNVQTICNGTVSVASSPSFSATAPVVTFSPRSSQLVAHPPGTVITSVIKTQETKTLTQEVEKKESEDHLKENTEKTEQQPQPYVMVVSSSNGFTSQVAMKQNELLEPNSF
# In short: as §1
# EHF = biological target: T5, EHF (Homo sapiens, UniProt Q9NZC4 1-300); conditions: protein: recombinant; tags: N-terminal GST; dsDNA, one strand shown
# T5 sequence: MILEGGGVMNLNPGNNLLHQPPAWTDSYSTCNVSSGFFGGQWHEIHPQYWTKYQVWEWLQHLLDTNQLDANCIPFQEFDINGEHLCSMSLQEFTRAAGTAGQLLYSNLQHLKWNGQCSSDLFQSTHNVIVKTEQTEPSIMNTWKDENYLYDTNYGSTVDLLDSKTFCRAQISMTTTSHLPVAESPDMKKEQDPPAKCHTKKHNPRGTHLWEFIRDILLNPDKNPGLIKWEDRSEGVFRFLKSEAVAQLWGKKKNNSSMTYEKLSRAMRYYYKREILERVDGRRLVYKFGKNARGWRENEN
# In short: as §1
# SPI1 = SPI1 (Homo sapiens, UniProt P17947 1-270); conditions: protein: recombinant; tags: N-terminal GST; dsDNA, one strand shown
# In short: as §1
# SPIB = SPIB (Homo sapiens, UniProt Q01892 1-262); conditions: protein: recombinant; tags: N-terminal GST; dsDNA, one strand shown
# Sequence of SPIB (Q01892 whole entry): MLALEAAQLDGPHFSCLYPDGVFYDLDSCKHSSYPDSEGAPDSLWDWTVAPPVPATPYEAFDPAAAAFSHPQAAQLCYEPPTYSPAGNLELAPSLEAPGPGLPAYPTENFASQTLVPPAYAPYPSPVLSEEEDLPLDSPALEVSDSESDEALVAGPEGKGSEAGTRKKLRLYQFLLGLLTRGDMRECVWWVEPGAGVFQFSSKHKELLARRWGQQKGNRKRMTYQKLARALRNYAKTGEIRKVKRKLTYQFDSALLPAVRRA
# In short: as §1
# ELK3 = biological target: T6, ELK3 (Homo sapiens, UniProt P41970 1-407); conditions: protein: recombinant; tags: N-terminal GST; dsDNA, one strand shown
# T6 sequence: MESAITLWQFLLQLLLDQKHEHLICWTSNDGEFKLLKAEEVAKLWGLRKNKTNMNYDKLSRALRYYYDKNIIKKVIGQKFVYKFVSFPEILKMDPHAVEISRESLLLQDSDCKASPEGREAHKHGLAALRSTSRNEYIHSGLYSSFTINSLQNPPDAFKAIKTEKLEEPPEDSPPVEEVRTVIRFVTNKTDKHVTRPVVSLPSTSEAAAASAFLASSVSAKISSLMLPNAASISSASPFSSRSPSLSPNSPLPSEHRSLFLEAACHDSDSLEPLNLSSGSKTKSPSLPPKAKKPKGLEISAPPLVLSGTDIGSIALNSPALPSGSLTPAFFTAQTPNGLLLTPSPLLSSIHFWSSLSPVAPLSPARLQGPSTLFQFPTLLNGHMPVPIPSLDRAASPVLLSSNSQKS
# In short: as §1
# FEV = biological target: T7, FEV (Homo sapiens, UniProt Q99581 1-238); conditions: protein: recombinant; tags: N-terminal GST; dsDNA, one strand shown
# T7 sequence: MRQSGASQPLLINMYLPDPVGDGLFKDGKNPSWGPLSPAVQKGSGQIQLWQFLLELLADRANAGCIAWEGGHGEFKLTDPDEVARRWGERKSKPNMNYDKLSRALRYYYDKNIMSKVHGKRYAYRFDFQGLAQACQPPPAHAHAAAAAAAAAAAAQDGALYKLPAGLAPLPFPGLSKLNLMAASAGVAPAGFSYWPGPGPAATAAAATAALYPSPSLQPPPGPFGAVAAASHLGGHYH
# In short: as §1
# ETV5 = ETV5 (Homo sapiens, UniProt P41161 1-510); conditions: protein: recombinant; tags: N-terminal GST; dsDNA, one strand shown
# Sequence of ETV5 (P41161 whole entry): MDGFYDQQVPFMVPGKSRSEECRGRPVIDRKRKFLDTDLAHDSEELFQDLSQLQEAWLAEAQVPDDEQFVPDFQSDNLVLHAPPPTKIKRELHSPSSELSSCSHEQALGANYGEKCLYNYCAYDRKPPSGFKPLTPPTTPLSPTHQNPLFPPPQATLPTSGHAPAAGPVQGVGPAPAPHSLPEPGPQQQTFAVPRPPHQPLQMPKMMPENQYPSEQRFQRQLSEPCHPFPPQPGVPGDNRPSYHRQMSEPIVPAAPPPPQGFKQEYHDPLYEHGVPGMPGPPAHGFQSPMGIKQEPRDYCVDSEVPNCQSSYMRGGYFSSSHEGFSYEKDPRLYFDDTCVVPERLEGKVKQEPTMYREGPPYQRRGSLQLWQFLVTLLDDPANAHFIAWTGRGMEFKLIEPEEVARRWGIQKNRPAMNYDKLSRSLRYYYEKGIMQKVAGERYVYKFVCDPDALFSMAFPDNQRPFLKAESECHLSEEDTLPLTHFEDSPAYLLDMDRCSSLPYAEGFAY
# In short: as §1
# HSF1 = HSF1 (Homo sapiens, UniProt Q00613 1-529); conditions: protein: recombinant; tags: N-terminal GST; chain copies: 3; dsDNA, one strand shown
# Sequence of HSF1 (Q00613 whole entry): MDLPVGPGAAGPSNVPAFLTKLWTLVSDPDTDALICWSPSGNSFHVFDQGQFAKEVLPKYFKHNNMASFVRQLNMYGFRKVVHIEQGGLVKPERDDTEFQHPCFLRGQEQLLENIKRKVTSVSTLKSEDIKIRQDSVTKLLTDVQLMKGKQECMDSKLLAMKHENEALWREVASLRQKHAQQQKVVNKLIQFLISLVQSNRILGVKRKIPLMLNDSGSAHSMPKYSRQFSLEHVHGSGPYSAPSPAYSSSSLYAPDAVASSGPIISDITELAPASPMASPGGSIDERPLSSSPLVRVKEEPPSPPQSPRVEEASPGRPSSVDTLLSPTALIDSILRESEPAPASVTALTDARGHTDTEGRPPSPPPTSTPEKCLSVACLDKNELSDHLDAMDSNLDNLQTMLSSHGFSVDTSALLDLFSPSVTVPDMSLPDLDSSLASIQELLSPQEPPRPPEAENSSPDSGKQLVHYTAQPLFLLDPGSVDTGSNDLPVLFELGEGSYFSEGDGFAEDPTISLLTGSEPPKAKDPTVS
# In short: as §1
# SPIC = biological target: T8, SPIC (Homo sapiens, UniProt Q8N5J4 1-248); conditions: protein: recombinant; tags: N-terminal GST; dsDNA, one strand shown
# T8 sequence: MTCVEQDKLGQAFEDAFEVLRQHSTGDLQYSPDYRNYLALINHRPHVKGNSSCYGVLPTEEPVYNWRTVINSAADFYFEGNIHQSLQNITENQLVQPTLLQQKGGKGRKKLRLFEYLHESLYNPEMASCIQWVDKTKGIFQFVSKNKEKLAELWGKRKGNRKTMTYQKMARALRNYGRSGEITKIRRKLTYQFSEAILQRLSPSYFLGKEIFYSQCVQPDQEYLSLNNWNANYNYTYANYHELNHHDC
# In short: as §1
# ELF4 = ELF4 (Homo sapiens, UniProt Q99607 1-663); conditions: protein: recombinant; tags: N-terminal GST; dsDNA, one strand shown
# Sequence of ELF4 (Q99607 whole entry): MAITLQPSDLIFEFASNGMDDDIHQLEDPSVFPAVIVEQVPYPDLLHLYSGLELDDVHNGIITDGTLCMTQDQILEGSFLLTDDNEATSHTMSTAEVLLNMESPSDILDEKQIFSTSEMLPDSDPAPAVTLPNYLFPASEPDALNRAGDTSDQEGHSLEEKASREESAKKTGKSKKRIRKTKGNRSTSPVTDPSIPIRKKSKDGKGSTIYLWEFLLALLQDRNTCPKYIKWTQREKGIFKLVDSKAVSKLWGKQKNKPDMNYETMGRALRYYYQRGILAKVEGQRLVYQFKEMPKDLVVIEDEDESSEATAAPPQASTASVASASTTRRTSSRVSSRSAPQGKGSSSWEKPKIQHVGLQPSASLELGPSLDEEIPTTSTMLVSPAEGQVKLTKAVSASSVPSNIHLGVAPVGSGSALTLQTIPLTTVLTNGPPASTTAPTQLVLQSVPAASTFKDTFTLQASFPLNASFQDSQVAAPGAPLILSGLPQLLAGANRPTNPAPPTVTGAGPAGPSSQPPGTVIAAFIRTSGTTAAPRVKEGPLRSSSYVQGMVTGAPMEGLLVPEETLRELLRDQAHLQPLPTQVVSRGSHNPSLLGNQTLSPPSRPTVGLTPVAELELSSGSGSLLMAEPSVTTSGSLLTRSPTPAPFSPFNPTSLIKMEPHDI
# In short: as §1
# ELK4 = biological target: T9, ELK4 (Homo sapiens, UniProt P28324-2 1-405); conditions: protein: recombinant; tags: N-terminal GST; dsDNA, one strand shown
# T9 sequence: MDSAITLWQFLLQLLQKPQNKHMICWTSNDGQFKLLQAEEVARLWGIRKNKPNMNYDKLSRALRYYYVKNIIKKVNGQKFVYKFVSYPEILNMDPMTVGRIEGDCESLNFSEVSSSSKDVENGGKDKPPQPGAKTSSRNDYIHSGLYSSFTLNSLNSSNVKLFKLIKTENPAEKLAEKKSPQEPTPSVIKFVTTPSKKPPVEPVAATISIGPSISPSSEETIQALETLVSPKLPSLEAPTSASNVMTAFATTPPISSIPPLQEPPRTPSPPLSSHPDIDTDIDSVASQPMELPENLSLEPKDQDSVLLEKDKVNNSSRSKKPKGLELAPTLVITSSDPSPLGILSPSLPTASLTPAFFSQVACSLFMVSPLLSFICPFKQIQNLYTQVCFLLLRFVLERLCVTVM
# In short: as §1
# ETV2 = biological target: T10, ETV2 (Homo sapiens, UniProt O00321 1-342); conditions: protein: recombinant; tags: N-terminal GST; dsDNA, one strand shown
# T10 sequence: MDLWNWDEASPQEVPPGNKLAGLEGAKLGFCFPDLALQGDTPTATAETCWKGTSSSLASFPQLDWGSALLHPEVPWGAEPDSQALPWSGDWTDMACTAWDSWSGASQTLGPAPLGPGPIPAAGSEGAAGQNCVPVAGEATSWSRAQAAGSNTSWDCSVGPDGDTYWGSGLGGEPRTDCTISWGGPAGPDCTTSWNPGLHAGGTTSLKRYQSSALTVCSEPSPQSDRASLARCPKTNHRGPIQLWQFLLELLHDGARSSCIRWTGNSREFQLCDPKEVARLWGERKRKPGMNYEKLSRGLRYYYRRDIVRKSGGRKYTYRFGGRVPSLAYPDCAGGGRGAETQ
# In short: as §1
# ELF3 = biological target: T11, ELF3 (Homo sapiens, UniProt P78545 1-371); conditions: protein: recombinant; tags: N-terminal GST; dsDNA, one strand shown
# T11 sequence: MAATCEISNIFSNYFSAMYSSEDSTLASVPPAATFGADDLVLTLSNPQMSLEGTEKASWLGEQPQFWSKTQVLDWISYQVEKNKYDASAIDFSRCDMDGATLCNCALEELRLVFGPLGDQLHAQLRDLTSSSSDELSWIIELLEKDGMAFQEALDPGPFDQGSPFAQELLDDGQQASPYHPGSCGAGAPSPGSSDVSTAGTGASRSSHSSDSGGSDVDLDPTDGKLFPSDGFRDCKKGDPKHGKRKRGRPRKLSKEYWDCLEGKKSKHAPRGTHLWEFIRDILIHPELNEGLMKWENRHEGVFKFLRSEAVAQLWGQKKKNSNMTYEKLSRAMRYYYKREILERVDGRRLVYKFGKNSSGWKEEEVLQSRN
# In short: as §1
# CRX = CRX (Homo sapiens, UniProt O43186 1-299); conditions: protein: recombinant; tags: N-terminal GST; dsDNA, one strand shown
# Sequence of CRX (O43186 whole entry): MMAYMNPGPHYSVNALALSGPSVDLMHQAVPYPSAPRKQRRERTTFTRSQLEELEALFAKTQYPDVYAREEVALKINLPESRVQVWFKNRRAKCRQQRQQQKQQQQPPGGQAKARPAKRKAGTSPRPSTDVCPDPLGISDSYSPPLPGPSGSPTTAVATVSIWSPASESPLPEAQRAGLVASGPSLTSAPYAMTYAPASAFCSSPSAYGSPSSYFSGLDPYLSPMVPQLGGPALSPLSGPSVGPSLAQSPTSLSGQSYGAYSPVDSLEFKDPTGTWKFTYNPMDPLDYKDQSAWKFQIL
# In short: as §1
# ETV1 = ETV1 (Homo sapiens, UniProt P50549 1-477); conditions: protein: recombinant; tags: N-terminal GST; dsDNA, one strand shown
# Sequence of ETV1 (P50549 whole entry): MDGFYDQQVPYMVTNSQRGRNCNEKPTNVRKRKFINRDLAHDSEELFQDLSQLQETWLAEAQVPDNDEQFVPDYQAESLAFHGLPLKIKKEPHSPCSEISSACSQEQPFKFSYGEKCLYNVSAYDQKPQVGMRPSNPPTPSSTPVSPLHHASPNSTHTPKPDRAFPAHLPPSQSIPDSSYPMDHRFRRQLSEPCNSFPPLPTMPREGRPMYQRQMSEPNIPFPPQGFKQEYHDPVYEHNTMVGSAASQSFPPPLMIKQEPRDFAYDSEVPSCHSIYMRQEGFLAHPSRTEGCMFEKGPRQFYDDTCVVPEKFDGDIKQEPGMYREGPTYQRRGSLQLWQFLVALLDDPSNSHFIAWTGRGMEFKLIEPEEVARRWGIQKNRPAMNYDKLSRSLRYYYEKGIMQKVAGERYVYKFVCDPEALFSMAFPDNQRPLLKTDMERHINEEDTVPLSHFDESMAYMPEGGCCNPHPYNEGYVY
# In short: as §1
sequence,measurement,setting,value
CCTAAG,binding signal,FLI1,"1.09 fold enrichment (6-mer frequency, TF over GST control)"
same,binding signal,ELK1,"1.14 fold enrichment (6-mer frequency, TF over GST control)"
same,binding signal,GABPA,"1.12 fold enrichment (6-mer frequency, TF over GST control)"
same,binding signal,ERG,"1.16 fold enrichment (6-mer frequency, TF over GST control)"
same,binding signal,ELF1,"1.19 fold enrichment (6-mer frequency, TF over GST control)"
same,binding signal,EHF,"1.18 fold enrichment (6-mer frequency, TF over GST control)"
same,binding signal,SPI1,"1.06 fold enrichment (6-mer frequency, TF over GST control)"
same,binding signal,SPIB,"1.21 fold enrichment (6-mer frequency, TF over GST control)"
same,binding signal,ELK3,"1.17 fold enrichment (6-mer frequency, TF over GST control)"
same,binding signal,FEV,"1.14 fold enrichment (6-mer frequency, TF over GST control)"
same,binding signal,ETV5,"1.2 fold enrichment (6-mer frequency, TF over GST control)"
same,binding signal,HSF1,"1.35 fold enrichment (6-mer frequency, TF over GST control)"
same,binding signal,SPIC,"1.14 fold enrichment (6-mer frequency, TF over GST control)"
same,binding signal,ELF4,"1.26 fold enrichment (6-mer frequency, TF over GST control)"
same,binding signal,ELK4,"1.27 fold enrichment (6-mer frequency, TF over GST control)"
same,binding signal,ETV2,"1.08 fold enrichment (6-mer frequency, TF over GST control)"
same,binding signal,ELF3,"1.09 fold enrichment (6-mer frequency, TF over GST control)"
same,binding signal,CRX,"1.85 fold enrichment (6-mer frequency, TF over GST control)"
same,binding signal,ETV1,"1.09 fold enrichment (6-mer frequency, TF over GST control)"
